# From PubChem BioAssay (EPA / NIEHS)
# Where “and” joins values, the source holds several entries; their conditions need not be identical. Identical values can stand only once. Calls of active or inactive are those of the source. The calls were made as follows: active = hit-call score of the fitted dose curve at least 0.9, where 1 is the maximum; inactive = score below 0.9.
# Read-out: CD40, CD40 (gene 958)
# Assay: BSK_LPS_CD40: BioMAP Diversity Plus: LPS Assay for CD40 Biomarker Activity (AID 2283076)
# Details: primary human HUVEC with PBMC; actives raise or lower the signal
# Experimental: BSK_LPS is a cell-based, multiplexed-readout assay that uses umbilical vein endothelium and peripheral blood mononuclear cells, a human vascular primary cell co-culture, with measurements taken at 24 hours after chemical dosing in a 96-well plate.BSK_LPS_CD40 is an assay component measured in the BSK_LPS assay. It measures CD40 antibody related to regulation of gene expression using ELISA technology.Data from the assay component BSK_LPS_CD40 was analyzed into 1 assay endpoint. This assay endpoint, BSK_LPS_CD40, was analyzed with bidirectional fitting relative to DMSO as the negative control and baseline of activity. Using a type of binding reporter, gain or loss-of-signal activity can be used to understand changes in the signaling as they relate to the gene CD40. Furthermore, this assay endpoint can be referred to as a primary readout, because this assay has produced multiple assay endpoints where this one serves a signaling function. To generalize the intended target to other relatable targets, this assay endpoint is annotated to the cytokine intended target family, where the subfamily is inflammatory factor.
# The levels of cell surface (or secreted, indicated by the prefix "s") biomarker endpoints were measured by ELISA. Overt cytotoxicity to cells in confluent adherent cultures (all systems other than the BT system) was assessed by measuring total protein levels using sulforhodamine B (SRB) staining in parallel cultures at the time of biomarker measurements, indicated as SRB endpoints. For proliferation assays for adherent cell types, individual cell types are cultured at sub-confluence and relative cell numbers quantified by SRB staining at time points optimized for each system (48 h: 3C and CASM3C systems; 72 h: BT and HDF3CGF systems; 96 h: SAg system). SRB was performed by staining cells with 0.1% SRB after fixation with 10% TCA and reading wells at 560 nm.Viability and proliferation of PBMC (T cells) was quantified by Alamar Blue reduction for the SAg and BT systems. For PBMC viability (referred to as PBMC Cytotoxicity within the assay endpoint names), cells were plated (75,000/well in a 96-well plate) and then chemical samples added for 1 h before addition of activators, SEB and TSST-1 (20 ng/mL final concentration each). Cells were incubated for 90 h. Then, Alamar Blue (20 uL/well) (Invitrogen, Cat DAL1100) was added for 6 h, and the plates were read with a fluorescence microplate reader at 546/580 nm (excitation/emission). For PBMC proliferation, cells were plated and activated as above but incubated for only 16 h prior to addition of Alamar Blue. Plates were read after 6 h.
SMILES,outcome,AC50
COc1c(Cl)ccc(Cl)c1C(=O)O,inactive,
CC(C)CCCCCCc1ccc(O)cc1,,9.28 µM (active)
CCCCOC(=O)[C@@H](C)Oc1ccc(Oc2ccc(C(F)(F)F)cn2)cc1,inactive,
COC(=O)c1ccccc1C(=O)O,inactive,
CC(C)(c1ccc(O)cc1)c1ccc(O)cc1,inactive,
C[C@]12CC[C@@H]3c4ccc(O)cc4C[C@@H](CCCCCCCCCS(=O)CCCC(F)(F)C(F)(F)F)[C@H]3[C@@H]1CC[C@@H]2O (stereo not given in full),inactive,
CC(C)(C)[C@@H](O)[C@@H](Cc1ccc(Cl)cc1)n1cncn1,inactive,
CCOC(=O)C(C)Oc1ccc(Oc2cnc3cc(Cl)ccc3n2)cc1 (stereo not given),inactive,
COC(=O)CSc1cc(N=c2sc(=O)n3n2CCCC3)c(F)cc1Cl,inactive,
N#CSCSc1nc2ccccc2s1,,1.9 µM (active) and 5.14 µM (active)
O=C(O)C1(C(=O)Nc2ccc(Cl)cc2Cl)CC1,inactive,
COC(=O)c1ccc(CNS(C)(=O)=O)cc1S(=O)(=O)NC(=O)Nc1nc(OC)cc(OC)n1,inactive,
S=C([S-])NCCNC(=S)[S-].[Mn+2],inactive,
N[C@@H](Cc1cc(I)c(Oc2ccc(O)c(I)c2)c(I)c1)C(=O)O,inactive,
CC(=O)S[C@@H]1CC2=CC(=O)CC[C@]2(C)[C@H]2CC[C@@]3(C)[C@@H](CC[C@@]34CCC(=O)O4)[C@H]12,,25 µM (active)
O=C(c1ccc(O)cc1O)c1ccc(O)cc1O,inactive,
CCOC(=O)[C@H](C)Oc1ccc(Oc2nc3ccc(Cl)cc3o2)cc1,inactive,
OB(O)O,inactive,
COCCO,inactive,
CCC(O)=C1C(=O)CC(C(=O)O)CC1=O (stereo not given),inactive,

SMILES,outcome,AC50
C#C[C@]1(O)CC[C@H]2[C@@H]3CCC4=CC(=O)CC[C@@H]4[C@H]3CC[C@@]21CC,inactive,
S=C(S)NCCNC(=S)S.[Mn+2].[S-]C([S-])=NCCN=C([S-])[S-].[Zn+2],inactive,
COC(=O)c1ccccc1S(=O)(=O)NC(=O)Nc1nc(OC(F)F)cc(OC(F)F)n1,inactive,
CCCCC(CC)CN1C(=O)C2C3C=CC(C3)C2C1=O (stereo not given),,11.6 µM (active)
C#CCOC(=O)[C@@H](C)Oc1ccc(Oc2ncc(Cl)cc2F)cc1,inactive,
CCN(CC)C(=O)c1cccc(C)c1,inactive,
CCNc1nc(N)nc(Cl)n1,inactive,
COC(=O)c1cccc(C)c1S(=O)(=O)NC(=O)Nc1nc(OCC(F)(F)F)nc(N(C)C)n1,inactive,
CC1(C)C(C=C(Cl)Cl)C1C(=O)OCc1cccc(Oc2ccccc2)c1 (stereo not given),inactive,
CCOC(=O)NCCOc1ccc(Oc2ccccc2)cc1,,8.9 µM (active)
CCN(Cc1c(F)cccc1Cl)c1c([N+](=O)[O-])cc(C(F)(F)F)cc1[N+](=O)[O-],,9.02 µM (active)
CCCCCOC(=O)COc1cc(N2C(=O)C3=C(CCCC3)C2=O)c(F)cc1Cl,,16 µM (active)
Oc1ccc(C(c2ccc(O)cc2)C(Cl)(Cl)Cl)cc1,,24.9 µM (active)
CCOC(=O)COc1cc(-n2ncc(C(F)(F)F)c(C)c2=O)c(F)cc1Cl,inactive,
CCSC(=O)N(CC(C)C)CC(C)C,inactive,
CCCOC(=O)NCCCN(C)C,inactive,
COC(=O)c1ccc(I)cc1S(=O)(=O)NC(=O)Nc1nc(C)nc(OC)n1,inactive,
CCCCOC(=O)C(C)Oc1ccc(Oc2ccc(C(F)(F)F)cn2)cc1 (stereo not given),inactive,
CCC(C)OC(=O)N1CCCCC1CCO (stereo not given),inactive,
CCCN(CCC)c1c([N+](=O)[O-])cc(C(F)(F)F)c(N)c1[N+](=O)[O-],inactive,
